An excerpt weighted towards active compounds, which were near 5.3% of everything screened.
IMPase inh: cell-permeable inhibitors of inositol monophosphatase (IMPase). inhibition (IP1 accumulation), % at 46.1 µM. CHO-M1 cells, IP1 accumulation, HTRF TR-FRET ratio. 120,000 tested, under 10 active. AID 901. P97697; active = well fitted curve in the direction sought with a large enough effect in the signal ratio, not every such curve was filed as active; inconclusive = small, poorly fitted or top-dose-only effect, or a change in a side signal; inactive = no such curve, though single readings can be large or run the other way; the % refers to the signal ratio;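 note: cells stimulated with carbachol in lithium chloride buffer; plate controls were DMSO basal wells for no effect and reference inhibitor wells for full effect; higher means more IMPase inhibition seen as more IP1 and lower FRET ratio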
Target sequence (P97697 whole entry, looked up): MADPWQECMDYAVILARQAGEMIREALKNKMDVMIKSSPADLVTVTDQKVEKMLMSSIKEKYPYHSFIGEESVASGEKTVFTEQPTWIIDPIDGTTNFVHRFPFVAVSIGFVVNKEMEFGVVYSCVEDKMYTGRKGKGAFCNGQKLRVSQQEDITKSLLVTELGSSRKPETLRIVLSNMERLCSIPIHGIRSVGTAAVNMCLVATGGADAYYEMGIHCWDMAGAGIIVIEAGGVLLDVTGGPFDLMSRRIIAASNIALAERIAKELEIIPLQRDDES
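Seeded CHO-M1 cells were dosed with compound at up to 46 uM, stimulated with carbachol for 30 min, then lysed in IP-One detection reagents. Higher IP1 lowers the TR-FRET signal.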
15-hLO-2 inh: inhibitors of human 15-lipoxygenase 2 (ALOX15B) | AID 881 | purified 15hLO-2, xylenol orange hydroperoxide absorbance | 110,000 tested, 0.56% active | Potency, µM (highest dose often 57.1 µM), for the others: at the highest dose activity change, negative = inhibition, actives largely listed as inhibitors | O15296; note: potency is the fitted concentration of half-maximal effect; nearly all actives have a fitted effect of over 60% in size
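Read-out: hydroperoxide product oxidises ferrous iron, measured as xylenol orange complex via the 573-to-405 nm absorbance ratio after 30 min. Reaction: 50 nM enzyme, 15 min compound preincubation, 45 uM arachidonic acid, 90 min RT, Hepes pH 7.5 with Triton X-100.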
ALOX12 inhib: inhibitors of human 12-lipoxygenase (ALOX12); Potency, µM (top dose mostly 57.1 µM), inactives show at the highest dose activity change, negative = inhibition, usual class: inhibitors; purified 12-hLO, xylenol orange hydroperoxide absorbance; 150,000 tested, 0.12% active; note: potency is the fitted concentration of half-maximal effect; nearly all actives have a fitted effect of over 55% in size
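Purified human 12hLO (150 nM final) was preincubated with compounds for 15 min at room temperature in 25 mM Hepes pH 7.0, 0.01% Triton X-100, then reacted with 40 uM arachidonic acid for 30 min. Hydroperoxide was detected with ferrous iron/xylenol orange.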
PNC assembly inh: perinucleolar compartment assembly inhibition; PC3M PTB-GFP, PNC prevalence imaging, 16 h; hits give low values; activity change (PNC), negative = inhibition, % at 10 µM; 140,000 tested, 3.1% active;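 active = readout at or below -70, meaning at least 70% loss of cells showing the perinucleolar compartment, a nuclear body marking cancer cells; inconclusive = readout between -30 and a set limit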;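 note: plate controls were DMSO wells for no effect and camptothecin positive control wells for full effect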
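Read-out is percentage of cells bearing a perinucleolar compartment, from automated 20x imaging of fixed, Hoechst-stained PC3M PTB-GFP cells. Cells were seeded 4 h, then exposed 16 h to compound (23 nl of library stock) in duplicate plates.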
IMPase Li cell: cell-permeable IMPase inhibitors with lithium potentiation; CHO-M1 cells, IP1 TR-FRET (IP-One), carbachol + lithium; Potency, µM (titrated, usually from 59.4 µM), for inactives: at the highest dose activity, negative = IMPase inhibition, most hits filed as inhibitors; 210,000 tested, 0.35% active; AID 1457;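 note: IP1 builds up when IMPase is blocked and the TR-FRET signal falls; potency is the fitted concentration of half-maximal effect; plate controls were basal vehicle for no effect and high inhibitor control for full effect; nearly all actives have a fitted effect of over 50% in size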
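Readout is a homogeneous TR-FRET IP1 immunoassay (Ex 320, Em 665 and 620), where raised cytosolic IP1 lowers signal. Cells were CHO-M1 treated 30 min at 37C with test compounds plus a little lithium; AC50 values came from Hill-equation fitting.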
HPGD block: inhibitors of human 15-hydroxyprostaglandin dehydrogenase (HPGD). P15428. purified HPGD, NADH fluorescence kinetic, PGE2 substrate. Potency, µM, without a hit: at the highest dose activity change, negative = inhibition, actives largely listed as inhibitors. 150,000 tested, 4.3% active; active = well fitted inhibition curve with a large enough effect, not every such curve was filed as active; inconclusive = small, poorly fitted or top-dose-only effect, or another doubt; inactive = no such curve, though single readings can be large or run the other way; note: potency is the fitted concentration of half-maximal effect
Target sequence (P15428 whole entry, looked up): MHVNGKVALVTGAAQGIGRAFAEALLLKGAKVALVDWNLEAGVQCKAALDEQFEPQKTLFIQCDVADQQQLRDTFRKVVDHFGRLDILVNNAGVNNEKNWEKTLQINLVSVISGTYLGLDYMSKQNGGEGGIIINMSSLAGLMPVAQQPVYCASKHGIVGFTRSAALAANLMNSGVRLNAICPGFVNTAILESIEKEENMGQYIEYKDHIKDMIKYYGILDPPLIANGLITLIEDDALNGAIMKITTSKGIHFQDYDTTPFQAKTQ
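20 nM HPGD preincubated 15 min at room temperature with compound in 50 mM Tris-HCl pH 8, 0.01% Tween 20. Started with 1 mM NAD+ and 30 uM prostaglandin E2; NADH fluorescence (360/450 nm) read 5 times over 30-s intervals, last minus first.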
Numbers without * were called inactive; ? = inconclusive; / = not tested or not shown; [ ] = remark or other dose. Unless noted, calls come from the whole dose curve; as a rule, active = well fitted curve in the direction sought with a large enough effect; inconclusive = small, poorly fitted or top-dose-only effect, or another doubt; inactive = no such curve, though single readings can be large; an effect the other way counts as inactive or inconclusive. Unless noted, % is set by controls: 0 for no effect and ±100 for the full control effect.

SMILES | IMPase inh | 15-hLO-2 inh | ALOX12 inhib | PNC assembly inh | IMPase Li cell | HPGD block
CNC(=O)c1sc2nc(-c3ccc(OC)cc3)cn2c1C | 2 | 3% | 3% | 45 | -17%[38.3 µM] | -26%
COc1ccccc1/C=C/C=N/NC(=O)CCn1nnc2ccccc21 | -1 | / | 1% | 10 | 2% | -10%
CCOC(=O)CNC(=O)/C=C/c1ccc2c(c1)OCO2 | / | / | / | / | 17% | /
CC1(C)CC(=O)C(CC2=C(O)CC(C)(C)CC2=O)=C(O)C1 | 8 | 4% | 14% | ? | 20%[38.3 µM] | -12%
CC(=O)N1CCN(C(=O)COc2ccc(Br)cc2)CC1 | -4 | -13% | -1% | -81* | 19%[38.3 µM] | -3%
CCCC(=O)c1ccc(N2CCCCCC2)c(F)c1 | -3 | 2% | 1% | 0 | 4%[38.3 µM] | 16µM*
COc1ccccc1CNC(=S)NC1CCCCC1 | / | / | / | / | 14% | /
COc1ccc(-c2nn(-c3ccccc3)cc2/C=N/n2cnnc2)cc1OC | 10 | 9% | -3% | ? | 7%[38.3 µM] | -24%
CSc1ccc(S(=O)(=O)Nc2ccc(OCC(=O)N3CCOCC3)cc2)cc1 | / | / | / | / | 2% | /
CN(C)c1ccc(NC2=C(Cl)C(=O)c3ccccc3C2=O)cc1 | / | / | -6% | 26 | 60% | 14µM*
O=C(C1=C(O)C(=O)N(CCOCCO)C1c1cccs1)c1cccs1 (configuration not stated) | ? | 1% | -7% | -3 | 7.9µM* | -10%
COc1ccc(/C=C2/C(=O)N(CC3CCCO3)C(=S)N2C)c(OC)c1 (configuration not stated) | 2 | -4% | -18% | 6 | 12%[38.3 µM] | -18%
c1ccc(CCc2nn3c(Cn4nnc5ccccc54)nnc3s2)cc1 | 2 | 2%[2.29 µM] | -3% | -18 | 7%[38.3 µM] | 10µM*
Cc1cc2nc(-c3ccc(SCC(=O)N4CCOCC4)nc3)[nH]c2cc1C | -2 | 6% | 2% | -89* | ? | ?
CCc1ccc2nc3n[nH]c(N)c3cc2c1 | 9 | 44% | 2% | -8 | 37%[38.3 µM] | 28µM*
CCOC(=O)N1CCN(C(=O)c2ccc3c(=O)n(Cc4ccc(Cl)cc4)c(=S)[nH]c3c2)CC1 | -4 | -8% | -10% | 16 | 7%[38.3 µM] | -22%
O=C(O)c1ccccc1C(=O)c1ccc(Oc2ccccc2)cc1 | / | / | 7% | -85* | 0% | -3%
O=C1CN(S(=O)(=O)c2ccc(F)cc2)CC(=O)N1CCc1ccccc1 | 10 | -5% | 6% | -100* | 14%[38.3 µM] | ?
CCOC(=O)/C(=C\c1ccc(Cl)cc1)c1nc2sc(C)c(C)c2c(=O)[nH]1 | / | / | -7% | -7 | 15% | 22µM*
COc1ccc(S(=O)(=O)N(CC(=O)N2CCOCC2)Cc2ccccc2)cc1 | -5 | / | 4% | 23 | 11% | -16%
CCOc1ccc2nc(-c3cc(NC(C)=O)ccc3O)sc2c1 | / | / | / | / | 10µM* | /
Cc1cccc(-c2n[nH]c(=S)n2-c2ccccc2)c1[N+](=O)[O-] | / | / | 1% | -1 | -1% | -29%
CCN1/C(=C2\OC(=S)N(C)C2=O)Sc2ccccc21 | -7 | -4% | 2% | -19 | 11µM* | -21%
CCOC(=O)c1c(-c2ccc(C)o2)csc1N | -3 | -17% | -24% | 32 | -17%[38.3 µM] | -5%
COc1ccc(OC)c2sc(N3CCCCC3)nc12 | 23 | 4%[2.29 µM] | 2% | -18 | 31%[38.3 µM] | 16µM*
SMILES | IMPase inh | 15-hLO-2 inh | ALOX12 inhib | PNC assembly inh | IMPase Li cell | HPGD block
CCN(CC)CCn1c(-c2ccccc2)nc2c(NC3CCCCC3)nc(C)nc21 | / | 26% | -1% | / | 1% | -29%
Cc1cc(C)cc(Oc2nc(-c3ccccc3)cc(C)c2S(C)(=O)=O)c1 | -1 | 7% | -1% | -112* | 39%[38.3 µM] | ?
Cc1ccc(Cn2c3ccccc3c3cn[nH]c(=O)c32)cc1 | 5 | -4% | -5% | -108* | 23%[38.3 µM] | -18%
COc1cc(/C=N/NS(=O)(=O)c2ccc(C(C)(C)C)cc2)cc([N+](=O)[O-])c1O | / | / | / | / | -1% | /
CC1(C)NC(=O)N(CC(O)Cn2nnc3ccccc32)C1=O (configuration not stated) | -10 | -3% | 2% | -30 | 17%[38.3 µM] | 1%
O=C1/C(=C/N(C(=O)c2ccco2)c2ccc(Cl)cc2)Sc2ccccc21 | / | / | -4% | -25 | 5% | -14%
CC(=O)Oc1ccccc1N(C(C)=O)S(=O)(=O)c1cccc([N+](=O)[O-])c1 | / | / | / | / | 4% | /
O=C(O)c1cc(-c2ccc3c(c2)OCO3)nc2ccc(Br)cc12 | / | / | / | / | 11µM* | /
CN(Cc1ccccc1)C(=S)NC(=O)C1CCCCC1 | 0 | / | 4% | 1 | / | /
O=C(Nc1ccc(NC(=O)c2ccco2)c(Cl)c1)c1ccccc1 | / | / | / | / | 9% | /
O=Nc1ccc(NOC(=O)c2ccccc2Br)cc1 | / | / | 1% | 5 | 8% | 28µM*
O=C(O)c1ccc(CSc2nnc(-c3ccco3)o2)cc1 | -10 | 1% | 3% | -2 | -2%[38.3 µM] | -19%
CCOC(=O)c1c(-c2ccccc2)oc2ccc(OCc3ccccc3Br)cc12 | -5 | / | / | / | / | /
COc1ccc(C(=O)NC2CCCCCC2)cc1S(=O)(=O)N1CCCc2ccccc21 | -1 | 0% | 1% | 13 | 10%[38.3 µM] | -7%
Cc1cc2c(c(=O)o1)C1(C(=O)N(C)c3ccccc31)C(C#N)=C(N)O2 (configuration not stated) | 1 | -5% | -1% | 30 | -3%[38.3 µM] | -12%
COc1cccc(-n2c(=O)c3cc(OC)c(OC)cc3n(CC(=O)Nc3cc(C)[nH]n3)c2=O)c1 | / | / | 0% | -2 | -3% | ?
O=C(Nc1nc2ccc(S(=O)(=O)N3CCCC3)cc2s1)C1CCCCC1 | 5 | -9% | 0% | -108* | 39%[38.3 µM] | 20µM*
O=C(CCSc1ccccc1)NCCSCc1ccco1 | 3 | / | 5% | -24 | / | /
O=C(COc1ccc(Cl)cc1)NCc1nnc(SCC(=O)NC2CCCCC2)o1 | -2 | 7% | -2% | ? | 11µM* | -16%
Cc1ccc(Cl)cc1N1CCN(Cc2nnc(-c3ccc4c(c3)OCO4)o2)CC1 | 6 | / | / | / | / | /
CC(=O)Nc1cc(C(=O)NCc2ccco2)ccc1Sc1ccc(F)cc1 | -10 | / | 1% | -17 | 3% | -25%
Cc1cccc(C(CC(=O)NCc2ccco2)c2ccccc2)c1O (configuration not stated) | / | / | / | / | 3% | /
CC(C)CSc1nc2c(c(=O)[nH]c(=O)n2C)n1CCc1ccccc1 | 0 | -3% | -3% | 11 | -3%[38.3 µM] | -11%
O=C(COC(=O)Cn1cnc2ccccc2c1=O)Nc1ccccc1Sc1ccc(Cl)cc1 | 2 | / | -2% | -16 | 2% | -5%
Cc1cc(Cl)ccc1OCC(=O)N1CCCCC1 | 5 | 9%[2.29 µM] | -6% | -3 | -13%[38.3 µM] | 28µM*
CO[C@@H]1/C=C\O[C@]2(C)Oc3c(C)c(O)c4c(O)c(c(CN5CCN(C)CC5)c(O)c4c3C2=O)NC(=O)/C(C)=C\C=C[C@@H](C)[C@@H](O)[C@H](C)[C@@H](O)C(C)[C@H](OC(C)=O)[C@@H]1C (some centres not stated) | / | / | / | / | 3% | -12%
CCOc1ccc(C(=S)NC2CCCCC2)cc1 | 6 | ? | -11% | -14 | 21%[38.3 µM] | 14µM*
CC1C/C(=C/c2cccs2)C(=O)/C(=C/c2cccs2)C1 (configuration not stated) | / | / | -5% | -113* | 16% | -12%
